Compounds without any hit were thinned out: in the full panel of roughly 79,000, 15% have a hit. The source made the active and inactive calls. Cut-off read from the data, not from the text of the source: active = growth inhibition above about 70%; inactive = the rest. Where a SMILES comes first, the peptide text is derived from it. Bridges are numbered along the chain shown (N, C = ends). Roman numbers before positions name the chains, in order. The star is where a group is joined. Cbz = O=C(OCc1ccccc1)*
How the values were obtained:
[1] = NCI Yeast Anticancer Drug Screen. Data for the rad50 strain (AID 155);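 note: 0% = growth of vehicle-only cultures of the same strain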; settings: S. cerevisiae rad50 strain growth inhibition; at 50.0 µM; active compounds read high
Method in brief: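 Inhibition values express reduced yeast growth in compound-treated cultures relative to vehicle-treated controls.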

[2] = NCI Yeast Anticancer Drug Screen. Data for the mec2-1 strain (AID 157); settings: S. cerevisiae mec2-1 strain, at 50.0 µM, active compounds read high
Method in brief: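 Mutant yeast (mec2-1) grown with compound; growth inhibition relative to vehicle control reported.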

[3] = NCI Yeast Anticancer Drug Screen. Data for the sgs1 mgt1 strain (AID 161);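 note: 0% = growth of cultures given vehicle only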; settings: S. cerevisiae sgs1 mgt1 strain, at 50.0 µM, active compounds read high
Method in brief: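 Percent growth inhibition was derived by comparing compound-exposed mutant yeast with vehicle-exposed cultures. The strain carries alterations in DNA damage repair.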

[4] = NCI Yeast Anticancer Drug Screen. Data for the cln2 rad14 strain (AID 165);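 note: 0% = growth equal to vehicle treated cultures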; settings: S. cerevisiae cln2 rad14 strain, at 50.0 µM, active compounds read high
Method in brief: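 Readout is yeast growth inhibition versus vehicle-treated controls, using a strain with cln2 and rad14 alterations exposed to compound.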

[5] = NCI Yeast Anticancer Drug Screen. Data for the bub3 strain (AID 167); settings: S. cerevisiae bub3 mutant strain, at 50.0 µM, active compounds read high
Method in brief: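 Steps: expose the mutant yeast strain to compound; grow alongside vehicle-treated cultures; measure growth; express inhibition against the vehicle cultures.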

[6] = NCI Yeast Anticancer Drug Screen. Data for the mlh1 rad18 strain (AID 175); settings: S. cerevisiae mlh1 rad18 strain growth inhibition; at 50.0 µM; active compounds read high
Method in brief: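 Genetically defined yeast (DNA repair-deficient) exposed to compounds; growth inhibition determined relative to vehicle.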

Measured: growth inhibition

CC(C)C(NC(=O)C(CSSCC(NC(=O)OCc1ccccc1)C(=O)NC(C(=O)O)C(C)C)NC(=O)OCc1ccccc1)C(=O)O (stereo not drawn) (I: Cbz-Cys-Val-OH / II: Cbz-Cys-Val-OH; disulfide I:1-II:1; configuration not given here)
inactive: [1] 1.4% | [2] 11.3% | [3] -3.75% | [4] -3.25% | [5] -1% | [6] 3.3%

COC1(C)O[C@@]2(C)c3ccccc3C(=O)[C@@]2(c2ccccc2)O1 (stereo partly specified)
inactive: [1] -3.35% | [2] -0.05% | [3] 13.1% | [4] -11.5% | [5] 5.4% | [6] 18.5%

COc1ccc(NC2=CC(=O)C(=O)c3ccccc32)nn1
inactive: [1] -4% | [2] 4.8% | [3] -19.8% | [4] -34.8% | [5] -1.65% | [6] -16%

Cc1cc2c(C)nn(Cc3ccc(Cl)cc3)c2c(C#N)c1C
inactive: [1] 25.4% | [2] -8.85% | [3] 15.6% | [4] 2.85% | [5] 22.1% | [6] 18.9%

CCCCCCCCCCC(=O)OCC
inactive: [1] -30.2% | [2] 0.65% | [3] -21.4% | [4] -1.85% | [5] 1.2% | [6] -32.8%

O=C1c2cccc([N+](=O)[O-])c2C(=O)c2cccc(Cl)c21
inactive: [1] 29.2% | [2] 9.35% | [3] -4.15% | [4] -17.9% | [5] 32.5% | [6] 42.9%

COC(=O)C(Cc1ccc2c(c1)CCC2)Cc1ccc2c(c1)CCC2
inactive: [1] -46.9% | [2] -16.4% | [3] -7.4% | [4] -41.6% | [5] 11.1% | [6] -22.4%

C/C(CCn1[nH]c(=O)ccc1=O)=N\O
inactive: [1] -6.55% | [2] -19.2% | [3] -5.8% | [4] -12.1% | [5] -24.6% | [6] -11.3%

CCCCCCCCC(O)C(O)CCCCCCCCOC(=O)CCCCCCCCCCC(O)CCCCCC (stereo unspecified)
inactive: [1] 13.1% | [2] -8.65% | [3] -1.55% | [4] -9.7% | [5] -2.1% | [6] 18.4%

COc1cc2c(cc1C1=NC(C)(C)CO1)OCO2
inactive: [1] -7.35% | [2] -18.7% | [3] -28.9% | [4] -0.6% | [5] -24.1% | [6] -49.2%

CS(=O)(=O)OC[C@H](NC(=O)c1ccccc1)[C@H](COS(C)(=O)=O)NC(=O)c1ccccc1
inactive: [1] 6.5% | [2] 9.3% | [3] 18.4% | [4] 9.9% | [5] -9.85% | [6] 15.3%

CC(C(=O)O)c1ccc(-n2nnc3c(=O)[nH][nH]c(=O)c32)cc1 (stereo unspecified)
inactive: [1] -16.2% | [2] -8.4% | [3] -12.6% | [4] -17.3% | [5] 2.8% | [6] -5.7%

CN1CCN(S(=O)(=O)C(c2ccccc2)C2(O)CCCCC2)CC1 (stereo unspecified)
inactive: [1] -1.3% | [2] 10.2% | [3] 9.05% | [4] -6.25% | [5] -8.15% | [6] 12.2%

CCOc1c/c(=N\N=C(/C)c2ccc(Cl)cc2)n(C)c(=O)n1C
inactive: [1] -13.8% | [2] -8.5% | [3] -10.5% | [4] -35.2% | [5] -6.85% | [6] -12.7%

Cc1[nH]c(=O)[nH]c(=O)c1CCS
inactive: [1] -12.2% | [2] 1.2% | [3] 5.3% | [4] 37.5% | [5] -20% | [6] -13.2%

CC(=O)NNc1nc(C)c(C(/C=C/c2ccc(NC(C)=O)cc2)=N/NS(=O)(=O)c2ccc(C)cc2)s1
inactive: [1] -6.75% | [2] -23.8% | [3] 3.15% | [4] -6.2% | [5] 6.35% | [6] -21.4%

CC(=O)C1C(=O)C(=O)N(c2ccc(Br)cc2)C1=O (stereo unspecified)
inactive: [1] -33.5% | [2] -12.6% | [3] -14.3% | [4] -9.8% | [5] -24.4% | [6] -38%

CC(C)CC(C)Cc1ccncc1 (stereo unspecified)
inactive: [1] 0.4% | [2] 1.65% | [3] 24.8% | [4] 11.8% | [5] -1.65% | [6] -5%

COc1ccc(C(CN(C)C(C)C)OC(=O)C(c2ccccc2)c2ccccc2)cc1OC (stereo unspecified)
inactive: [1] -14.1% | [2] -6.85% | [3] -12.6% | [4] -8.25% | [5] 1.25% | [6] -17.5%

CN1N=C(c2ccccc2)C(C(c2ccccc2[N+](=O)[O-])C2C(=O)N(C)N=C2c2ccccc2)C1=O (stereo unspecified)
inactive: [1] 46.8% | [2] 34.6% | [3] 8.5% | [4] 3.4% | [5] -3.4% | [6] -2.1%

CC(=O)c1c(P(=O)(OC(C)C)OC(C)C)nn(-c2ccc([N+](=O)[O-])cc2)c1C
inactive: [1] 59.1% | [2] 20.1% | [3] 22.1% | [4] -0.95% | [5] 14.2% | [6] 32.2%

CCN(CC)CCC(C(=O)O)(c1ccccc1)C1(O)CCCC1 (stereo unspecified)
inactive: [1] -7.5% | [2] -13.3% | [3] -7.9% | [4] -26.8% | [5] 7.1% | [6] -25.9%

COc1ccc(C(c2ccccc2)c2ccc(OC)cc2)cc1
inactive: [1] -7.95% | [2] -13% | [3] -12.9% | [4] -124% | [5] 37.7% | [6] 4.45%

CC(=O)CC(C)(C)NC(=S)Nc1ccc(O)cc1
active: [1] 99.7% | [2] 99.5% | [3] 99.8% | [4] 98.8% | [5] 99.8% | [6] 99.8%

NC(=O)CC1CCCCC1
inactive: [1] 8.3% | [2] -9% | [3] -7.05% | [4] 7.35% | [5] 17.2% | [6] -8.55%

Cc1sc2nc3n(c(=O)c2c1C)N=C(c1ccc(Cl)cc1)CS3
inactive: [1] 6.6% | [2] -11.2% | [3] -6.65% | [4] 9.2% | [5] -0.8% | [6] -16.2%

COc1cc(C(=O)O)c(O)c(OC)c1OC
inactive: [1] 0.2% | [2] 0.9% | [3] -8.4% | [4] -36.1% | [5] -13% | [6] 3.4%

CN(C)Cc1cc(C(=O)/C=C/c2c(F)cccc2Cl)cc(CN(C)C)c1O
inactive: [1] 1.7% | [2] 21.4% | [3] 2.35% | [4] 1.05% | [5] -13.8% | [6] 7.35%

CCCCCCCCCCCCCCCCCC(CCCCCCCC)CCCCCCCC
inactive: [1] -5.15% | [2] 0.65% | [3] -30.8% | [4] 3.3% | [5] 0.25% | [6] 23.6%

N#CC(C#N)N=Cc1ccncc1
inactive: [1] 14.2% | [2] 12.2% | [3] -21.6% | [4] -12.8% | [5] -1.1% | [6] -29.2%

CC1(C)C2CC(c3ccccc3)C1/C(=C/O)C2=O (stereo unspecified)
inactive: [1] -16.9% | [2] -3.2% | [3] 2.8% | [4] 36.8% | [5] -3.85% | [6] -2.9%

Cc1c(-c2ccccc2)c(=O)oc2cc(O)ccc12
inactive: [1] -12.4% | [2] 13% | [3] 9.3% | [4] -49.2% | [5] 17.5% | [6] 11.2%

CCCCN(CCCC)CC(O)c1cc(-c2ccc(Cl)cc2)nc2c(Cl)cc(Cl)cc12 (stereo unspecified)
inactive: [1] 26.4% | [2] 5.05% | [3] 10.3% | [4] 18.1% | [5] 0.45% | [6] 28.9%

CCOC(=O)NC(=O)c1cn(CCCCCCOC(=O)NCCCCCCNC(=O)OCCCCCCn2cc(C(=O)NC(=O)OCC)c(=O)[nH]c2=O)c(=O)[nH]c1=O
inactive: [1] 32% | [2] 14.6% | [3] 27.8% | [4] 28.8% | [5] 13.4% | [6] 28.4%

O=C(Nc1c(Cl)cccc1Cl)Nc1c(Cl)cccc1Cl
inactive: [1] -0.95% | [2] -4.85% | [3] 21.1% | [4] 6.7% | [5] 16.8% | [6] 10.9%

Cc1ccc(Cc2n[nH]c(=O)n2/N=C\CC/C=N\n2c(Cc3ccc(C)cc3)n[nH]c2=O)cc1
inactive: [1] -13.9% | [2] -23.6% | [3] -18.1% | [4] -0.9% | [5] -28.9% | [6] -4.05%
